Hits are enriched below; roughly 7.4% of the tested compounds scored in any of these assays.
SMN2 splice enh: enhancers of SMN2 splice variant expression; Potency, µM (series often up to 46.1 µM), without a hit: at the top dose activity change, positive = activation, hits mostly activators; actives 2.8% (n = 210,000); AID 1458; HEK293 SMN2-luciferase splicing reporter, luminescence, 30-36 h; note: % of control where 0% means no effect; nearly all actives have a fitted effect of over 55% in size
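qHTS luciferase splicing reporter: luminescence rises when SMN2 exon 7 is included in transfected HEK293 cells. Compound exposure lasted 30-36 h at 37C, with 4.5 mM final sodium butyrate as control, followed by a ONE-Glo read.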
FLuc modulator: firefly luciferase modulation, counter-screen for miR-21 project; actives 6.9% (n = 360,000); P08659; purified FLuc, Km substrates, luminescence inhibition; Potency, µM (highest dose often 57.5 µM), without a hit: at the highest dose activity change, negative = inhibition, hits mostly inhibitors; AID 588342;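 note: plate controls were vehicle for no effect and reference inhibitor for full effect; nearly all actives have a fitted effect of over 55% in size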
Target sequence (P08659 whole entry, looked up): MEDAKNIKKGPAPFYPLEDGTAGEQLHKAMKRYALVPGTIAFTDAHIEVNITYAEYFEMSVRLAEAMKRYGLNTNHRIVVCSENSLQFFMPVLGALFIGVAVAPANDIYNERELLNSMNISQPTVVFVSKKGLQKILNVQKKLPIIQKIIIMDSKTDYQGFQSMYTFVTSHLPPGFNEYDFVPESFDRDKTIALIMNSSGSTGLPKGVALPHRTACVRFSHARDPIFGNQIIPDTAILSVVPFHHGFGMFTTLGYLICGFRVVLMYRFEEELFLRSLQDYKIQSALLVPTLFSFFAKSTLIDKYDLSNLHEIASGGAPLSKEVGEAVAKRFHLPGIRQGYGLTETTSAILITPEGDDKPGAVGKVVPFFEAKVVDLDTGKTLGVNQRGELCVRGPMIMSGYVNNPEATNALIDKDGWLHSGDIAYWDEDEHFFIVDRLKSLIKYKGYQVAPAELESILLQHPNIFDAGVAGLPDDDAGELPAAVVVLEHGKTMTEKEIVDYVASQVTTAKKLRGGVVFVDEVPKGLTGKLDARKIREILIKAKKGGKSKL
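Purified P. pyralis luciferase, 10 nM final, with Km-level 10 uM D-luciferin and 10 uM ATP in 50 mM Tris acetate pH 7.5, 10 mM Mg acetate, 0.01% Tween-20, 0.05% BSA; 6-point qHTS titration about 60 µM downward; luminescence read.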
p53 reactivator: re-activators of mutant p53; H1299 p53-A138V BP100-luciferase reporter, luminescence, 24 h; Potency, µM (series often up to 92.2 µM), without a hit: at the top dose activity change, positive = activation, hits mostly activators; actives 0.063% (n = 320,000); AID 504706; note: % of control where 0% means no effect; nearly all actives have a fitted effect of over 45% in size
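H1299 (p53-null), stable ts p53-A138V + BP100-Luc; 1000 cells/well, Opti-MEM/10% FBS; cpd 4 pt, 1:5; 24 h, 37 deg C, 5% CO2; detection reagent 10 min RT; luminescence.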
Rab9 prom act: activators of Rab9 promoter; Huh7 Rab9 promoter-luciferase reporter, luminescence, 24 h; Potency, µM (doses to about 9.22 µM), for inactives: top-dose activation, negative = inhibition, hits mostly activators; actives 2.8% (n = 320,000); note: % of control where 0% means no effect; nearly all actives have a fitted effect of over 60% in size
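Using Huh7 cells stably transfected with Rab9 promoter–luciferase, compounds were incubated 24 h at 37 °C, 5% CO2; luciferase luminescence was read 10 min after reagent addition.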
NPC1 prom act: activators of NPC1 promoter | Huh7 NPC1 promoter luciferase reporter, 24 h | Potency, µM (titrated, usually from 9.22 µM), without a hit: at the highest dose activation, most hits filed as activators | actives 2.4% (n = 320,000) | AID 485313; note: % of control where 0% means no effect; nearly all actives have a fitted effect of over 60% in size
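Stably transfected Huh7 (NPC1 promoter→luciferase), 1500 cells/well in Opti-MEM + 10% FBS, 2 h settle, then compound 24 h at 37 °C. Luminescence after 10 min with Amplite reagent.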
ELG1 genotox: genotoxicity induction in ELG1-luciferase HEK293T cells; HEK293T ELG1-luciferase reporter, luminescence, 16 h; Potency, µM (series often up to 46 µM), inactives show at the highest dose activity change, positive = activation, most hits filed as activators; actives 1.3% (n = 330,000); note: % of control where 0% means no effect; nearly all actives have a fitted effect of over 60% in size
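Quantitative HTS format in 1536-well plates. HEK293T ELG1-luciferase reporter cells receive test compound and are incubated 16 hr at 37 °C, 5% CO2; ONE-Glo added, 30 min room temperature, then luminescence read.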
Active calls of the source: *; ? = inconclusive; . = no result shown. Calls come from the whole dose curve; as a rule, active = well fitted curve in the direction sought with a large enough effect; inconclusive = small, poorly fitted or top-dose-only effect, or another doubt; inactive = no such curve, though single readings can be large; an effect the other way counts as inactive or inconclusive. Potency is the fitted concentration of half-maximal effect.

SMILES	SMN2 splice enh	FLuc modulator	p53 reactivator	Rab9 prom act	NPC1 prom act	ELG1 genotox
Cc1c(O)c2ccccc2oc1=O	.	-5%	3%	0%	-2%	1%
O=c1cc(-c2ccccc2)oc2ccc(O)cc12	.	9.5µM*	?	4µM*	2.8µM*	21µM*
COc1cccc(NC(=O)c2cc3ccccc3o/c2=N\O)c1	.	0.54µM*	.	0.71µM*	0.79µM*	0.41µM*
COc1ccccc1/C=N/NC(=O)c1cc2c(ccc3ccccc32)o1	.	19µM*	-2%	3%	1%	-5%
CC1SCC(NC(=O)c2ccc(Cl)cc2)CS1 (stereo not given)	.	?	29%	?	?	?
CCn1c(=O)c2cc(C(=O)NCCc3ccc(OC)c(OC)c3)sc2c2ccccc21	0%	-8%	.	.	.	.
CCc1c(C(=O)OCc2ccccc2)[nH]c(C)c1C	.	24µM*	?	?	28%	?
COc1ccc(OCC(=O)OCc2cc(=O)n3nc(-c4cccs4)sc3n2)cc1	.	-1%	.	.	.	.
CCc1ccccc1NC(=O)Cn1cc(S(=O)(=O)N2CCCC2)c(S(=O)(=O)N2CCCC2)c1	.	-6%	.	.	.	.
Clc1ccc(-c2[nH]ncc2N=Nc2ccccc2)cc1	.	-4%	8%	-6%	-1%	4%
O=C1CCC(C(=O)Nc2ccc(Cl)cc2)N1 (stereo not given)	.	7%	.	9%	-3%	2%
Cc1c(C(=O)Nc2ccc3c(c2)OCCO3)cnn1C	.	11µM*	23%	?	?	3.7µM*
Cc1nn(Cc2c(Cl)cccc2Cl)c(C)c1NC(=O)c1cc(C(C)C)on1	3.5µM*	-1%	?	0%	1%	-4%
CCN1CCN(C(=O)C2CCN(S(=O)(=O)c3ccc(SC)cc3)CC2)CC1	.	-1%	0%	-1%	0%	-3%
COc1cccc(-c2nnc(N)o2)c1	.	-17%	2%	13%	5%	0%
Cn1cc(C(=O)N/N=C/C(Br)=C\c2ccccc2)ccc1=O	15%	?	-8%	11%	-7%	14%
CCOC(=O)c1cc(=O)n2[nH]c(-c3ccc(C)cc3)cc2n1	?	13µM*	17%	-1%	-2%	?
CCC1CCCCN1CCCNC(=O)c1ccc(CS(=O)(=O)c2ccc(Br)cc2)o1 (stereo not given)	.	4%	29%	1%	-6%	-3%
COc1cc(/C=c2\s/c(=C\C(=O)C(C)(C)C)[nH]c2=O)cc(OC)c1OC	-8%	-10%	-3%	-14%	-6%	-3%
O=C(NC1=NCCS1)c1cccc(N2C(=O)c3ccccc3C2=O)c1	-12%	-12%	-3%	0%	-4%	0%
C/C(=N\Nc1ccc(C(=O)O)cc1)c1ccc2c(c1)Nc1ccccc1S2	.	2.1µM*	5%	?	?	11%
O=C(CSc1ccccn1)N1CCc2ccccc21	11µM*	11µM*	12%	1.1µM*	2.5µM*	?
COc1ccc(CCNC(=O)Nc2ccc3c(c2)OCO3)cc1OC	.	-14%	-4%	0%	2%	1%
CCOc1ccccc1C(=O)Nc1ccc(S(=O)(=O)Nc2ncccn2)cc1	7%	-14%	.	.	.	.
O=C(O)c1ccc(N/N=C/c2cn(Cc3ccc(F)cc3)c3ccccc23)cc1	.	8.5µM*	23%	2.8µM*	2µM*	12µM*
SMILES	SMN2 splice enh	FLuc modulator	p53 reactivator	Rab9 prom act	NPC1 prom act	ELG1 genotox
Cc1ccc(SCCC(=O)N2CCCC2)cc1	-12%	-14%	26%	25%	25%	15µM*
Cc1ccc(-c2nnc(-c3ccccc3)o2)cc1	2.8µM*	2.7µM*	?	1.4µM*	3.2µM*	?
CCSc1nnc(NC(=O)c2cccs2)s1	22%	19µM*	18%	?	?	-15%
CCOC(=O)CNC(=O)CSc1nnc(NC(=O)c2ccc3c(c2)OCO3)s1	.	0.95µM*	?	3.2µM*	3.5µM*	3.3µM*
Cc1ccc(-n2c(C)cc(C(=O)C(=O)Nc3ccccc3)c2C)c(C)c1	.	5%	.	.	.	.
COc1ccc(-c2noc(-c3ccc(Cl)cc3[N+](=O)[O-])n2)cc1OC	25µM*	4.3µM*	?	4µM*	?	17%
Cc1ccc(C(=O)Nn2cnc3ccccc3c2=O)cc1C	.	13µM*	18%	2.5µM*	3.2µM*	?
Cc1ccc(Cl)cc1N1CCN(CCCNC(=O)c2ccc3nc(N4CCCCC4)sc3c2)CC1	25%	?	.	.	.	.
CC(=O)Nc1cccc(NC(=O)C(=O)Nc2ccc3c(c2)N(C(=O)C2CC2)CCC3)c1	.	9.5µM*	16%	?	28%	0%
CCCOc1ccc(C(=O)Nc2ccc3c(c2)OCO3)cc1	.	2.1µM*	3%	2.8µM*	1µM*	2.3µM*
COc1cccc(-c2noc(COc3ccc(C(C)(C)C)cc3)n2)c1	2%	-2%	.	.	.	.
CC1CN(C(c2cccs2)c2sc3ncnn3c2O)CC(C)O1 (stereo not given)	11%	-1%	3%	-2%	-3%	4%
CCOC(=O)Cc1ccc2sc(-c3ccccc3)nc2c1	16µM*	0.48µM*	?	1.6µM*	3.2µM*	6.5µM*
CCOC(=O)c1c(C)n(-c2ccccc2)c2ccc(OC(=O)COc3ccc(Cl)cc3)cc12	-6%	0%	.	.	.	.
Cc1cc(C(=O)O/N=C(\N)c2ccncc2)ccc1[N+](=O)[O-]	.	17µM*	?	3.2µM*	?	?

Screening results as filed in PubChem.
